# Screening data from PubChem BioAssay.
# KB-V1 cytotox: kills drug-selected multidrug resistant KB-V1 cells. 400,000 tested, 3.4% active. KB-V1 MDR cells viability, CellTiter-Glo, 72 h. Potency, µM (series often up to 46.1 µM), usual class: cytotoxic; further: nearly all actives have a fitted effect of over 60% in size
#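 qHTS viability screen in drug-selected KB-V1 MDR cells: 72 h compound treatment at 37 degrees C, ATP luminescence end point.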
# KB-3-1 tox: kills parental KB-3-1 adenocarcinoma cells; KB-3-1 viability, CellTiter-Glo ATP luminescence, 72 h; Potency, µM (series often up to 46.1 µM), actives largely listed as cytotoxic; 400,000 tested, 1.4% active; further: nearly all actives have a fitted effect of over 60% in size
#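 Cells are dispensed, compounds pinned in, plates held at 37 °C for 72 h, then CellTiter-Glo is added and luminescence read after 10 minutes. Cell line: parental KB-3-1 in phenol-red-free DMEM, 10% FBS.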
# HT1080-NT tox: kills 2HG-producing HT-1080-NT fibrosarcoma cells. 360,000 tested, 1.6% active. Potency, µM (series often up to 46.1 µM), actives largely listed as cytotoxic. HT-1080-NT fibrosarcoma viability, CellTiter-Glo ATP luminescence, 48 h;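 further: NT is the 2HG producing partner of a matched IDH1 knockdown line; nearly all actives have a fitted effect of over 55% in size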
#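 Read-out is CellTiter-Glo luminescence after 10 minutes at room temperature, following 48 hours' compound treatment of HT-1080-NT cells (750 cells/well, RPMI, 5% FBS, 37 degrees C).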
# HT1080 IDH1KD tx: kills HT-1080 cells with IDH1 knockdown | Potency, µM (series often up to 46.1 µM), usual class: cytotoxic | AID 686971 | HT-1080 IDH1 knockdown viability, ATP luminescence, 48 h | 360,000 tested, 2% active
#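 Viability of IDH1-knockdown HT-1080 fibrosarcoma cells was assessed by CellTiter-Glo after 48 h at 37 °C with titrated compound; concentration-effect curves were classified by fit quality and response size.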
# MCF10A rereplic: inducers of DNA re-replication in MCF 10A breast cells. MCF 10A DNA re-replication, Hoechst nuclear intensity, 48 h. Potency, µM (top dose mostly 46.1 µM), most hits filed as activators. 350,000 tested, 2.9% active; further: nearly all actives have a fitted effect of over 50% in size
# SW480 rerep: DNA re-replication induction in SW480 cells; SW480 DNA re-replication, Hoechst DNA content imaging, 48 h; AID 624297; Potency, µM (doses to about 46.1 µM), hits mostly activators; 340,000 tested, 1.8% active; further: nearly all actives have a fitted effect of over 55% in size
#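 First, 250 cells per well were seeded. Next, compound or vehicle (23 nL) was pinned in, plates sat 48 hr at 37 C. Finally Hoechst was added for 40 min before fluorescence scanning.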
# A number is an active result; - = inactive; ? = inconclusive; . = not tested or not shown; [ ] = another dose, or the depositor's remark. The list is not random: actives were taken first. Their share in the collection is about 8%. The call rests on the fitted dose curve; in most records, active means well fitted curve in the direction sought with a large enough effect; inconclusive means small, poorly fitted or top-dose-only effect, or another doubt; inactive means no such curve, though single readings can be large; an effect the other way counts as inactive or inconclusive.
SMILES,KB-V1 cytotox,KB-3-1 tox,HT1080-NT tox,HT1080 IDH1KD tx,MCF10A rereplic,SW480 rerep
CNC(=O)C1CCC(Cn2c(=O)c3sccc3n(CC(=O)Nc3cc(F)ccc3F)c2=O)CC1 (centres undefined),-,-,.,.,.,.
Cc1cc(=O)oc2cc(OCC3CC(c4ccccc4)=NO3)ccc12 (centres undefined),8.2µM,7.3µM,11µM,?,4.1µM,5.2µM
Cc1ccc2c(c1)N(CC(=O)N1CCCCC1)C(=O)CO2,?,?,-,-,-,-
COc1ccccc1NC(=O)C(Cc1ccccc1)NS(=O)(=O)c1ccc2c(c1)CCN2C(C)=O (centres undefined),-,-,.,.,.,.
O=C1NC[C@@H](CCCCN2C[C@H](Cc3ccccc3)N(CCC3CCCCC3)C(=O)C2=O)N(Cc2ccccc2)C1=O,?,?,?,20.6µM,.,.
CC(Sc1nc(-c2ccc(F)cc2)cs1)C(=O)N1c2ccccc2CC1C (centres undefined),?,-,?,?,21µM,?
O=C(Nc1ccc(F)cc1F)c1cccc(C(=O)Nc2ccc(F)cc2F)n1,.,.,-,-,6.5µM,16µM
C#CCOCCOCCOCCNc1nc(N2CCN(C(=O)CCCCCCCCCCNC(=O)Cn3cc(C[C@@H](C)O)nn3)CC2)nc(N2CCN(C(=O)CCCCCCCCCCNC(=O)[C@@H](CCSC)n3cc(CCO)nn3)CC2)n1,-,-,?,21µM,?,?
FCCCOc1ccc(-c2nccc(-c3ccc(Cl)cc3)n2)cc1,-,-,-,-,-,-
Cc1c(N=C2N=C(NC(=O)Nc3ccc(Cl)cc3)c3ccccc32)c(=O)n(-c2ccccc2)n1C,-,-,-,-,16.4µM,-
O=C(C1CCN(S(=O)(=O)c2cccnc2)CC1)N1CCN(c2cccc(Cl)c2)CC1,6.5µM,?,-,-,-,-
COc1cc(CN2CCC(C(=O)NC(c3ccc(F)cc3)c3ccc4ccccc4n3)CC2)cc(OC)c1 (centres undefined),?,5.2µM,2.3µM,3.3µM,.,.
COc1ccc(C(=O)c2cn[nH]c2-c2ccc(C)cc2O)cc1,?,-,-,-,-,-
CCn1c(C(=O)NCc2ccc(F)cc2)cc2oc3ccccc3c21,?,-,.,.,.,.
O=c1sc(/C=N/Nc2ccccc2)c(Cl)n1Cc1ccccc1,-,-,14.6µM,13µM,?,-
CCOc1ccc(NC(=O)c2cnn(-c3ccc(C)c(C)c3)c2C2CCN(C(=O)OC(C)(C)C)CC2)cc1,-,-,.,.,.,.
Cc1ccc2c(c1)N(CC(=O)NC1CCCc3ccccc31)C(=O)CO2 (centres undefined),16.4µM,-,-,-,-,-
CNC(=O)/C(C#N)=C/c1c(N2CC(C)OC(C)C2)nc2ccccn2c1=O (centres undefined),-,-,-,-,7.3µM,?
COc1ccc(NC(=O)CSc2nc(=O)n(CCN3CCOCC3)c3c2CCC3)c(OC)c1,-,-,-,-,-,-
CC(C)(C)C1CCC(OCC(O)CN2CCN(c3ccccc3)CC2)CC1 (centres undefined),?,-,-,?,21µM,-
COc1ccc(-c2csc(NC(=O)c3ccc(S(=O)(=O)N4CCc5ccccc5C4)cc3)n2)cc1,-,?,-,?,?,-
COc1ccc(CNC(=O)/C=C/c2ccccc2[N+](=O)[O-])cc1,-,-,-,-,-,-
CCOC(=O)C1CCN(Cc2nc3ccccc3c(=O)n2-c2ccc(F)cc2)CC1,4.1µM,-,-,-,-,-
NC(=S)N/N=C/c1ccccc1OCCSc1ccc(Cl)cc1,?,?,?,?,21µM,?
Cc1ccc(S(=O)(=O)N2CCN(c3nc(-c4ccc(CN5CCNCC5)s4)nc4ccccc34)CC2)cc1,-,-,.,.,.,.
SMILES,KB-V1 cytotox,KB-3-1 tox,HT1080-NT tox,HT1080 IDH1KD tx,MCF10A rereplic,SW480 rerep
N#C/C(=C\c1ccc(-c2cccc(Cl)c2)o1)C(=O)Nc1cccc(C(F)(F)F)c1,?,-,.,.,.,.
O=C(Nc1ccc(Cl)c(Cl)c1)N(Cc1c[nH]c2ccccc12)C1CCCCC1,-,-,.,.,.,.
CC1=C(/C=C/C(C)=C\C=C\C(C)=C\C=C\C=C(C)\C=C\C=C(C)\C=C\C2=C(C)C[C@@H](O)CC2(C)C)C(C)(C)C[C@H](O)C1,.,.,.,.,?,-
CC1(C(=O)NCc2ccccc2)Cc2c(-c3cccc(C(F)(F)F)c3)ccnc2O1 (centres undefined),6.5µM,16µM,?,3.7µM,.,.
COc1ccc(OC)c(/C=C/c2[nH]c(=O)[nH]c(=O)c2[N+](=O)[O-])c1,-,-,-,?,5.2µM,-
C#CCOCCOCCOCCNc1nc(N2CCN(C(=O)CCCCCCCCCCNC(=O)[C@H]([C@@H](C)CC)n3cc(CCCCN=C(N)N)nn3)CC2)nc(N2CCN(C(=O)CCCCCCCCCCNC(=O)[C@@H]([C@H](C)O)n3cc(C)nn3)CC2)n1,?,?,?,26µM,-,-
O=C(N/N=C/c1ccccc1)c1ccco1,?,-,-,-,-,-
O=C(NCc1ccc2c(c1)CCN2C(=O)c1ccncc1)c1ccc(Cl)cc1,?,-,.,.,.,.
CCCOc1cccc(NC(=O)c2c(-c3ccccc3)noc2C)c1,-,-,-,-,-,-
Cc1nn(CC(=O)NCc2ccccc2Cl)c(=O)c2cccn12,-,-,.,.,.,.
Cc1ccc(NC(=O)c2cc(N3C(=O)C=CC3=O)ccc2N2CCOCC2)cc1,-,?,?,23µM,13µM,?
O=C(Nc1nc(NC(=O)c2ccco2)n(-c2ccccc2)n1)c1ccccc1,4.1µM,16µM,10µM,2.5µM,?,-
COc1cc(CNCCCN2CCOCC2)ccc1OCC(=O)Nc1cccc(C(F)(F)F)c1,-,-,?,?,?,?
Cc1ccc(CSc2nc3ccncc3[nH]2)cc1,-,11.6µM,?,?,-,-
COc1ccc(N2CCN(C(=S)Nc3cc(C)ccn3)CC2)cc1,-,-,.,.,.,.
C/C(=N\O)c1ccc2c3c([nH]c2c1)CCCC3,-,8.2µM,-,-,?,-
Cc1ccc(/C(N)=N/OC(=O)N2c3ccccc3Sc3ccccc32)cc1,?,-,-,-,14µM,-
Cc1csc2nc(O)c(C(=O)NCCCN3CCCC3=O)c(=O)n12,18µM,-,-,-,-,-
CC(C)(C)OC(=O)N1CCC(c2c(C(=O)NCc3ccco3)cnn2-c2ccccc2Cl)CC1,?,-,.,.,.,.
O=C(NCC(=O)N1CCN(S(=O)(=O)c2ccccc2)CC1)c1ccc2ccccc2c1,12µM,-,-,-,-,-
O=C(N/N=C/c1cn(-c2cccs2)nc1-c1ccccc1)c1ccccc1Br,-,-,-,-,-,-
C=CCc1c(C)nc(SC)nc1Nc1ccc(C(C)=O)cc1,11.6µM,-,-,-[9.24 µM],-,-
COc1ccc(CCNC(=O)/C=C/c2ccc3ccccc3n2)cc1OC,18µM,?,?,23µM,16µM,21µM
CC(C)CC(=O)NCC1(N(C)C)CCCCC1,-,-,.,.,.,.
C=CCn1c(SCC(=O)c2[nH]c(C)c(C(=O)OC)c2C)nc2scc(-c3ccc(OC)c(OC)c3)c2c1=O,6.51µM,4.11µM,-,-,?,-
C/C(=N\NC(=O)c1ccc(Cl)cc1)c1ccc(Br)s1,-,?,-,-,-,-
CCOC(=O)c1c(NC(=O)CCS(=O)(=O)c2ccccc2)sc2c1CC(C)(C)NC2(C)C,?,-,-,-,18µM,?
COC(=O)CCCCC(=O)OC,-,-,-,-,-,-
Cc1ccc(/C=C\c2nccc3c2[nH]c2ccccc23)cc1,-,-,-,?,9.2µM,21µM
CCn1c(SCC(=O)Nc2nc(C)cs2)nnc1-c1ccncc1,-,-,-,-,-,-
